The panel holds about 83,000 compounds, 20% with a hit somewhere; the sample as a whole holds those more often.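 Single-concentration screen, 48 h exposure, 96-well plates. Endpoint: percent growth. Below 10 = active.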 Unmarked numbers belong to inactive results. Activity calls are given as the source filed them.

The values that follow come from PubChem BioAssay (NCI).

Common to all, as to experiment: NCI-60 one-dose screen, 48 h (100 = growth as untreated, 0 = no growth, -100 = all killed)
Common to all, as to settings: 10 µM unless noted

The test system of assay [1] is SK-MEL-2 melanoma.
Assay [2] deals with SN12C renal.
The subject of assay [3] is UO-31 renal.
For assay [4], the system named is TK-10 renal.
Assay [5] has as its system ACHN renal.
The test system of assay [6] is CAKI-1 renal.
Assay [7] concerns CCRF-CEM leukemia.
Assay [8] has as its system MOLT-4 leukemia.
Assay [9] concerns SR leukemia.
In assay [10] the test system is RPMI-8226 leukemia.
Assay [11] has as its system OVCAR-8 ovarian.
Assay [12] concerns OVCAR-4 ovarian.
Assay [13] deals with SK-OV-3 ovarian.
Assay [14] concerns IGROV1 ovarian.
The subject of assay [15] is OVCAR-3 ovarian.
Assay [16] concerns HS 578T breast.
For assay [17], the system named is NCI/ADR-RES ovarian.
Assay [18] has as its system OVCAR-5 ovarian.

In the case of `O=C(CNC1CCCCC1)Nc1ccc(-c2nc3ccccc3s2)cc1`, the growth in [1] is 105%; in assay [2], 86.7%; in assay [3], 56.5%; in [4], 103%; in [5], 99.1%; in assay [6], 86%. Besides, the growth is 77.3% in assay [7]; 54.1% in assay [8]; 9.67% (active) in [9]; 77.6% in [10]; 99.3% in assay [11]; 84.4% in assay [12]. In addition, the growth in [13] is 90.8%; in assay [14] it was 100%; in [15], 94%; in assay [16] it was 84.3%; in assay [17] it was 89%.

Regarding `Clc1ccc2c(c1)NC1(CCSc3ccccc31)n1nccc1-2` (stereo unspecified), the growth in assay [1] is 98.7%; in assay [2], 104%; in [3], 83.5%; in assay [4], 96.7%; in assay [5] it was 100%; in assay [6], 96.3%. The growth was 95.7% in assay [7]; 90.9% in assay [8]; 91.6% in assay [9]; 94.6% in assay [10]; 100% in assay [11]; 92.6% in assay [18]. The growth in assay [12] is 103%; in [14], 102%; in assay [15], 94.6%; in [16] it was 110%; in assay [17], 98.6%.

For the molecule `CN(C)c1ccc(/C=C\N=Nc2ccc(Br)cc2)cc1`, the growth in [1] is 72%; in assay [2] it was 65.8%; in assay [3], 32.6%; in assay [4], 68.5%; in assay [5], 60.4%; in assay [6], 51.5%. For the same molecule, the growth in assay [7] is 29.7%; in assay [8] it was 29.2%; in assay [9], 21%; in assay [10] it was 50.2%; in [11], 46.5%; in assay [18], 76.6%. Moreover, the growth is 65% in assay [12]; 66.7% in assay [14]; 67.9% in [15]; 102% in [16]; 52.3% in assay [17].

Take `Cc1ccc2c(c1)C(=O)C(c1c(-c3[nH]c(=O)c4ccc(C)cc4c3O)c(O)c3ccccc3c1O)=NC2=O`: the growth in assay [1] was 11.8%; in assay [2], -4.86% (active); in assay [3], -11% (active); in assay [4], 46.9%; in assay [5] it was 6.58% (active); in [6], -2.66% (active). Also, the growth was 16.6% in assay [7]; -13.3% (active) in [8]; 23.1% in [9]; 14.4% in assay [11]; 66.4% in assay [18]; 25.2% in [12]. Further, the growth in [13] was 44%; in assay [14] it was 6.46% (active); in assay [15], -38.7% (active); in assay [16] it was 32.4%; in [17] it was 14.9%.

As to `CCN(C(=O)c1cc2ncccc2[nH]1)[C@H]1CCC[C@@H](NCc2cccc(F)c2)C1`, the growth was 105% in [1]; 95.3% in assay [2]; 74.3% in [3]; 92.6% in assay [4]; 102% in assay [5]; 101% in assay [6]. For the same molecule, the growth in [7] is 128%; in assay [8] it was 95.9%; in assay [9], 99.6%; in assay [10], 91.8%; in [11], 103%; in [12], 104%. The growth in assay [13] is 103%; in assay [14], 91.1%; in [15], 95.7%; in [16], 109%; in assay [17] it was 89.1%.

For `Cc1cc(Nc2nc(-c3ccncc3)nc3ccccc23)n[nH]1`, the growth in assay [1] was 57.6%; in assay [2] it was 61.6%; in assay [3], 33.4%; in assay [4] it was 62%; in assay [5], 40.2%; in assay [6], -6.19% (active). Further, the growth was 67.6% in [7]; 60.5% in assay [8]; 18.3% in assay [9]; 91.6% in assay [10]; 101% in assay [11]; 87.1% in [18]. The growth in [13] is 22.8%; in assay [14], 16.3%; in assay [15], 67.2%; in [16], 22.6%; in assay [17] it was 86.4%.

Consider `COc1ccc(/C=N/NC(=O)Cn2c(Cc3cccc4ccccc34)nc3ccccc32)cc1`, for which the growth in assay [1] is 99.5%; in assay [2] it was 93.1%; in assay [3] it was 72.1%; in assay [4], 105%; in [5] it was 107%; in [6], 83.8%. The growth was 91% in assay [7]; 69.5% in [8]; 88.3% in assay [10]; 93.7% in [11]; 96% in assay [18]; 104% in assay [12]. The growth in [13] is 106%; in assay [14], 108%; in assay [15] it was 101%; in assay [16], 95.8%; in assay [17], 93.6%.

For the molecule `CCC(C)NCC(=O)O` (stereo unspecified), the growth was 85.6% in assay [1]; 110% in [2]; 98.4% in [3]; 107% in [4]; 97.7% in [5]; 97.7% in [6]. In addition, the growth was 106% in assay [8]; 93.5% in assay [9]; 110% in assay [11]; 96% in assay [18]; 105% in assay [12]; 106% in [13]. The figures for the growth in [14], in assay [15] and in [17] were 110%, 111% and 110%, respectively.

In the case of `NS(=O)(=O)c1ccc(NCC(=O)Nc2ccc(-c3nc4ccccc4s3)cc2)cc1`, the growth in assay [1] was 87.8%; in assay [2] it was 47.8%; in [3], 74.4%; in assay [4], 106%; in [5], 105%; in assay [6], 92.9%. For the same molecule, the growth is 6.24% (active) in assay [7]; 6.23% (active) in [8]; 16% in assay [9]; 36.7% in [10]; 82.7% in assay [11]; 67.2% in assay [12]. For the same molecule, the growth in assay [13] is 106%; in assay [14], 59%; in assay [15], 34.3%; in assay [16], 98.3%; in assay [17] it was 94%.
